# hNpr1 antagonist: antagonists of human natriuretic peptide receptor Npr1 | actives 1.6% (n = 76,000) | Potency, µM (top dose mostly 46.3 µM), for inactives: top-dose activity change, negative = inhibition, hits mostly inhibitors | HEK293 hNpr1 GloSensor cGMP, ANP-stimulated luminescence | P16066; calls by dose curve; also: nearly all actives have a fitted effect of over 60% in size
#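 HEK293 cells stably expressing human Npr1 and cGMP GloSensor pGS-40F, loaded 2 h with 2% GloSensor reagent, given compound 30 min at room temperature. Luminescence read before and 20 min after 0.1 nM hNppA.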
# FLuc inh: Photinus pyralis luciferase inhibition; P08659; purified P. pyralis luciferase, luminescence, biochemical; Potency, µM (highest dose often 115 µM), usual class: inhibitors; actives 2.5% (n = 76,000); also: nearly all actives have a fitted effect of over 65% in size
# Target sequence (P08659 whole entry, looked up): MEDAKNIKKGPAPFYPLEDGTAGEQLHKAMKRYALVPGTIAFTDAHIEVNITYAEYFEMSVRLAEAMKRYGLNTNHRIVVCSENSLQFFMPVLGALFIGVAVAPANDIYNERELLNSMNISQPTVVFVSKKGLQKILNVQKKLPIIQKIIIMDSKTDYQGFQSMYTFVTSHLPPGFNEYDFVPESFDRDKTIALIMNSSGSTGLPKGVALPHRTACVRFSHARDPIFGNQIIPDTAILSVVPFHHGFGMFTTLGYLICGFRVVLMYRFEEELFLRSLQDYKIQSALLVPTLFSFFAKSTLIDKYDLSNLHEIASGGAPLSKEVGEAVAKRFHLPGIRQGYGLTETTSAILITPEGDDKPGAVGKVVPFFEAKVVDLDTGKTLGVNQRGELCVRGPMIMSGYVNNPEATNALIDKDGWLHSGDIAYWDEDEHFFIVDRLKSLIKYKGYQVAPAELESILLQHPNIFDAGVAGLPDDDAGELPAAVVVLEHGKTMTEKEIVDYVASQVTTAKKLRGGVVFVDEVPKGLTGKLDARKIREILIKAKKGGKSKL
#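 Inhibitors were tested against purified firefly luciferase in a biochemical, low-substrate format (both substrates at 10uM) and luminescence measured with a CCD imager.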
# HEK293 tox: HEK 293 cell cytotoxicity; HEK 293 viability, ATP luminescence (CellTiter-Glo), 48-72 h; Potency, µM (doses to about 115 µM), for the others: top-dose activity change, negative = cytotoxicity, hits mostly inhibitors; actives 6.6% (n = 94,000); also: nearly all actives have a fitted effect of over 60% in size
#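 Cytotoxicity was scored by loss of ATP-coupled luminescence (CellTiter-Glo) in HEK 293 cells. Compound treatment ran 48 or 72 hr at 37 degree Celsius, 5% CO2, 95% humidity.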
# GPT2 inh: inhibitors of human GPT2 alanine aminotransferase. Recombinant GPT2, coupled pyruvate oxidase/HRP Amplex Red fluorescence. Potency, µM (highest dose often 57.7 µM), for the others: at the top dose activity change, negative = inhibition, hits mostly inhibitors. actives 0.25% (n = 100,000). AID 1671188; also: nearly all actives have a fitted effect of over 60% in size
#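 Inhibition is scored from Amplex Red fluorescence generated when pyruvate oxidase and HRP act on pyruvate released by GPT2. Reactions contain 10ng/uL enzyme, 250uM a-KG and 2mM L-alanine and run 30 min at room temperature.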
# 3T3 cytotox: NIH 3T3 cell cytotoxicity; actives 4.3% (n = 94,000); NIH 3T3 viability, CellTiter-Glo ATP luminescence, 48-72 h; Potency, µM (series often up to 96.7 µM), inactives show at the top dose activity change, negative = cytotoxicity, actives largely listed as inhibitors; also: nearly all actives have a fitted effect of over 55% in size
#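 Luminescent ATP readout (CellTiter-Glo, 10 min RT) after 48 or 72 hr compound exposure of NIH 3T3 cells seeded at 400 cells/well in 1536-well format; quantitative HTS.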
# The depositor's hits bear a star; i = inactive; ? = inconclusive; . = no result shown; ! = a repeat was not active; [ ] = remark or other dose. Most compounds without a hit are left out; they make up all but 10% or so of the library. Unless noted, calls follow the shape of the dose curve; as a rule, active = well fitted curve in the direction sought with a large enough effect; inconclusive = small, poorly fitted or top-dose-only effect, or another doubt; inactive = no such curve, though single readings can be large; an effect the other way counts as inactive or inconclusive. % is scaled to controls: 0 for no effect and ±100 for the full control effect; potency is read from the fitted curve at half-maximal effect.
SMILES,hNpr1 antagonist,FLuc inh,HEK293 tox,GPT2 inh,3T3 cytotox
O=C1CCC2(CCNCC2)CCN1Cc1ccccc1,8%,i,-2%,i,-7%
COc1ccc(F)cc1-c1cccc(C(=O)NCCNC(=O)Cc2cccc(Cl)c2)c1,.,.,?,i,40µM*
CCCNC(=O)c1cccc2c1CCN2C(=O)Nc1ccc(OC)cc1,5µM*,0.35µM*,?,2%,?
O=C(NCc1ccc(Cl)cc1)c1ccc2nnc(C3CC3)n2c1,.,.,?,i,?
COc1ccc(C(=O)N2CCCN(c3cc(-c4ccc(OC)cc4)[nH]n3)CC2)cc1,-21%,i,?,-21%,-27%
Cn1nccc1C(=O)N1CCCCCCNC(=O)[C@@H]2CCCC[C@@H]21,2%,i,-10%,i,-10%
FC(F)Oc1cccc(CNC2CCC3(CCNCC3)CC2)c1,-5%,i,50µM*,-8%,?
COCCOc1ccc2c(n1)CCN(C(=O)c1ccc(C(C)C)cc1)C2,-7%,16µM*,?,-9%,?
CC(C)(C)NS(=O)(=O)C1CCS(=O)(=O)C1 (stereo not drawn),8%,i,0%,3%,i
O=C(NCc1cccs1)c1ccc2nc(-c3cccnc3)oc2c1,.,.,-11%,-4%,-15%
COc1ccc(C(=O)NCCn2ccn3nc(-c4ccc(F)cc4)cc3c2=O)cn1,-3%,i,3%,i,i
COc1ccc(S(=O)(=O)Nc2cccnc2Nc2ccc(O)cc2)cc1,.,.,.,22µM*!,.
NC(=O)[C@@H](Cc1ccccc1)NC(=O)[C@@]1(O)C[C@@H](O)[C@H](O)[C@@H](NS(=O)(=O)c2cccc(C(F)(F)F)c2)C1,0%,i,-3%,?,-21%
Cc1ccc(-c2cc(N3CCCN(C(=O)c4ccco4)CC3)n[nH]2)cc1C,-10%,i,?,i,32µM*
CN1CCCCCC(O)c2cc(C(=O)N3CCN(Cc4ccccc4)CC3)ccc21 (stereo not drawn),-24%,i,56µM*,i,?
COc1ccc(Nc2ccnc(N3CCN(C(=O)c4ccc(C(F)(F)F)cc4)CC3)n2)cc1,.,.,35µM*,0%,?
CNC(=O)N1CC(c2noc(C3CCCN3C(=O)NCCc3ccccc3)n2)C1 (stereo not drawn),2%,i,-15%,i,-6%
O=C(NCc1ccccc1)N1C[C@@H](CO)[C@@H]2Oc3c(F)cccc3[C@@H]21,.,.,?,.,-29%
CC(=O)NC[C@H]1OC[C@@H](NC2CCC2)[C@@H]1O,2%[70.6 µM],i,-3%[230 µM],i,i
Cc1ccc2c(n1)OC1(CCCC1)CN(Cc1ccc3c(c1)OCO3)C2=O,.,.,?,i,?
O=C1Cc2c(-c3ccccc3)n[nH]c2CN1CC1CCOCC1,-9%[70.6 µM],i,1%[172 µM],3%[88.5 µM],50µM*
C#CCNC(=O)c1cc(-c2ccc(Cl)cc2)nc2c1cnn2C,.,.,89µM*,-13%[88.5 µM],?
Cc1ccsc1C(=O)N1CC2CC(C1)[C@H]1CCCC(=O)N1C2 (stereo partly drawn),2%,i,9%,-6%,i
Cc1nc2c(c(-c3ccc(O)cc3)n1)CN(Cc1ccc(OC(F)(F)F)cc1)CCC2,?,i,35µM*,-14%,?
CC1Oc2ccc(NC(=O)c3c(F)cccc3F)cc2CN(Cc2ccc(Cl)cc2)C1=O (stereo not drawn),-27%,i,16µM*,i,?
SMILES,hNpr1 antagonist,FLuc inh,HEK293 tox,GPT2 inh,3T3 cytotox
COc1ccc(C(=O)Nc2ccc3n(c2=O)C[C@H]2C[C@@H]3CN(S(=O)(=O)c3ccc(OC)cc3)C2)cc1,-2%,8.9µM*,?,3%,-21%
O=C(NC1CCN(c2nccc(Nc3ccccc3F)n2)CC1)c1ccc(C(F)(F)F)cc1,.,.,25µM*,i,35µM*
NCc1ccc(-c2cc(C(F)(F)F)ccc2Cl)cc1,.,.,28µM*,i,25µM*
Cc1cnc(CC2CCCN(C(=O)C3CCC3)C2)n1Cc1ccccc1 (stereo not drawn),4%,i,-4%,i,5%
O=C1N(C2CCN(Cc3ccccn3)CC2)C(c2ccncc2)C12CCCCC2 (stereo not drawn),8%,i,i,-15%,3%
CC(C)c1nccn1CCCNC(=O)c1ccc(N2CCC(CO)CC2)nc1,0%,i,-7%,-5%,-22%
CCC(=O)Nc1cc(C(=O)NCC(C)C)c2ccc(C)nc2c1,3%,i,-20%,i,-7%
O=C(c1ccc(F)c(F)c1)N1CCC2(CC1)NC(=O)N(Cc1ccccc1)C2=O,-25%,i,-39%,-2%,-34%
COc1ccccc1N1CCN(C(=O)Nc2n[nH]c(Cc3ccccc3)n2)CC1,-17%,i,25µM*,5%,?
COc1ccc(-n2nc3n(c2=O)CCN(Cc2ccccc2)C3)cc1,.,.,?,-4%,8.9µM*
CN1CCN(C(=O)c2ccnc(-c3nnc4ccc(N(C)c5ccccc5)nn34)c2)CC1,4%[70.6 µM],i,-2%[172 µM],-21%[88.5 µM],10µM*
O=C(Nc1ccc2c(c1)OCCO2)N1c2ccccc2CC1c1nc(C2CC2)no1 (stereo not drawn),-18%,13µM*,?,0%,-26%
O=C(c1nccc2ccccc12)N1CCc2c(nc(-c3ccc(F)cc3)[nH]c2=O)C1,-12%,i,?,i,14µM*
Cn1cc(-c2cnc(Nc3cncnc3)c3c2CCO3)cn1,1%[70.6 µM],i,-11%[172 µM],i,100µM*
COc1cc2c(cc1-c1cccc(C(F)(F)F)c1)OCC(C)(C)CC2CO (stereo not drawn),.,.,32µM*,.,28µM*
CN1CCC(N2C[C@@H](CO)[C@H](c3nc(-c4ccncc4)no3)C2)CC1,2%,i,2%,i,i
COc1cc(=O)n2c(c1C(=O)Nc1ccc(C)cc1)CCCC2,-5%,i,-15%,-1%,?
CS(=O)(=O)c1ccc(CC(=O)N2CCc3nn(CC#N)c(=O)n3CC2)cc1,3%,i,-17%,i,-3%
CC(=O)NC[C@H]1CCN(S(=O)(=O)c2ccc3c(c2)OCCO3)C[C@H]1N(C)C,1%,i,-6%,-7%,-11%
Cc1noc(C)c1-c1cc2c(cc(C)n2CCN(C)C)c(-c2ccccc2)n1,0%[70.6 µM],i,?,-3%[88.5 µM],22µM*

# High-throughput results (PubChem BioAssay)
